The values below come from PubChem BioAssay AID430 (Sanford-Burnham Center for Chemical Genomics, 2006).

The structures appear in SMILES notation. In all, about 63,000 compounds went through this assay and about 1,100 (1.7%) were called active. No stated cut-off is given here; in the data, active means cytotoxicity above about 50%; inactive means the rest. The list comes from a sample in which actives are over-represented; it also holds similar structures and randomly drawn compounds. Results with a measured potency or affinity are listed apart.

The nature of the test: HPDE-C7 pancreatic duct cell viability loss – fluorescence, HTS (AID 430).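 Further: cells exposed to compound for 48 hours before viability readout; 0% = vehicle and 100% = reference cytotoxic drug.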 Conditions: HPDE-C7 pancreatic duct cells viability, at 10 µM, hits give high values.
As for `Cc1cc(=O)oc2cc(OCC3CC(c4ccc(N(C)C)cc4)=NO3)ccc12` (stereo unspecified), the cytotoxicity was -19% (inactive).

Take `CCOC(=O)c1[nH]c(C)c(C(=O)Nc2ccccc2C)c1C`: the cytotoxicity was 52.4% (active).

Regarding `Oc1ccccc1-c1cc(-c2cccc(F)c2)n[nH]1`, the cytotoxicity was 3.1% (inactive).

Regarding `CC(=O)C1=C(O)C(=O)N(Cc2cccnc2)C1c1ccc(Cl)cc1Cl` (stereo unspecified), the cytotoxicity is -17.4% (inactive).

As to `Cc1ccc(S(=O)(=O)C(C#N)c2nc3ccccc3nc2N2CCC(C)CC2)cc1` (stereo unspecified), the cytotoxicity was 5.7% (inactive).

With `COc1ccccc1N1C(=O)C2C3C=CC(C3)C2C1=O` (stereo unspecified), the cytotoxicity was -6% (inactive).

For `COc1ccccc1C(=O)N1CCN(c2cccc(Cl)c2)CC1`, the cytotoxicity was -13% (inactive).

`CCOC(=O)c1[nH]c2ccc(OC)cc2c1NC(=O)C(C)N1CCSCC1` (stereo unspecified): the cytotoxicity is 19.3% (inactive).

As for `CCCCCn1c(SCCN2CCOCC2)nc2c1c(=O)[nH]c(=O)n2C`, the cytotoxicity was 5.5% (inactive).

As to `Cc1ccc(OCCn2c(C)c(/C=N/n3cnnc3)c3ccccc32)cc1`, the cytotoxicity was 41% (inactive).

For `O=c1[nH]c(CSc2nc3ccccc3o2)nc2c1cnn2-c1ccccc1`, the cytotoxicity was 0.3% (inactive).

`OCCN1CCN(C(=S)c2ccc(Cl)cc2)CC1`: the cytotoxicity was -26% (inactive).

For the compound `O=C(NCC1CCCO1)C1CCC(CNS(=O)(=O)c2ccccc2)CC1` (stereo unspecified), the cytotoxicity is 13.6% (inactive).

Regarding `Cc1nn(CC(O)Cn2c3c(c4ccccc42)CCN(C)C3=O)c(C)c1Br` (stereo unspecified), the cytotoxicity was -4.2% (inactive).

`Oc1ccccc1-c1cc(-c2ccccc2Cl)[nH]n1`: the cytotoxicity is -4.7% (inactive).

`O=C(CN(Cc1ccco1)C(=O)CNS(=O)(=O)c1ccccc1)NCc1ccc(F)cc1`: the cytotoxicity was -1.3% (inactive).

Take `Cc1c(C(=O)OC(C)C)[nH]c2c1C(=O)CC(C)(C)C2`: the cytotoxicity is -0.2% (inactive).

Consider `O=C(Nc1ccccc1C(F)(F)F)c1cc(-c2cccc(O)c2)on1`, for which the cytotoxicity was -6.5% (inactive).

For `COc1cc(C(=O)N2CCN(C(=O)c3ccccc3)CC2)cc(OC)c1OC`, the cytotoxicity is -2.2% (inactive).

On to `Cc1ccc(C(=O)CC(C(=O)O)n2cccn2)cc1` (stereo unspecified), for which the cytotoxicity is -3.1% (inactive).

Take `COC(=O)c1cc2ccsc2n1Cc1nc(-c2ccc(OC)cc2)oc1C`: the cytotoxicity was -7% (inactive).

For `CCOc1cccc(C(=O)Nc2nnc(-c3ccco3)s2)c1`, the cytotoxicity is 2.3% (inactive).

With `COc1cc(-c2csc(C)n2)ccc1O`, the cytotoxicity is -29.1% (inactive).

Regarding `CCC(CC)C(=O)Nc1cccc(C(=O)NCc2ccco2)c1`, the cytotoxicity was -24.1% (inactive).

As to `ONC(=Nc1ccccc1)C(=Nc1ccccc1)NO`, the cytotoxicity was 0.4% (inactive).

Consider `Clc1ccc(SCCn2ccnc2)cc1`, for which the cytotoxicity is -0.3% (inactive).

With `CCOC(=O)c1ccc(N=c2sc(C(=O)OC)cc(=O)n2CCCN2CCOCC2)cc1`, the cytotoxicity is -17.7% (inactive).

Take `CCCSc1nnc2n(C)c(=O)c3c4c(sc3n12)CCC4`: the cytotoxicity was 4.3% (inactive).

Take `COc1ccc(CCNC(=O)CN2CCN(c3cccc(Cl)c3)CC2)cc1OC`: the cytotoxicity is 1.7% (inactive).

Take `COc1cccc(-c2nnc(NC(=O)c3cccc(F)c3)o2)c1`: the cytotoxicity is 61.8% (active).

`CCCn1c(=O)c(C(=O)Nc2cnccn2)c(O)c2ccccc21`: the cytotoxicity is -11.9% (inactive).

Regarding `CCc1ccc(C2CC(=O)N3CN(c4ccccc4)CSC3=C2C#N)cc1` (stereo unspecified), the cytotoxicity is -1.3% (inactive).

For `Cc1cccc2sc(NC(=O)CN(C)S(=O)(=O)c3cccs3)nc12`, the cytotoxicity was 14.9% (inactive).

With `OCCN(Cc1ccccc1)Cc1cccc(F)c1`, the cytotoxicity is -3.2% (inactive).

Take `Cc1nc2ccc(C(=O)c3ccccc3)cc2[nH]1`: the cytotoxicity is -13.6% (inactive).

Regarding `CC(C)C(OC(=O)c1cc2sccc2n1C)C(=O)NCC1CCCO1` (stereo unspecified), the cytotoxicity was -19.4% (inactive).

For the compound `CC(C)Sc1nc(SCC(=O)NCc2ccco2)c2c3c(sc2n1)COC(C)(C)C3`, the cytotoxicity was 24.2% (inactive).

As to `O=C1c2ccccc2C(O)N1Cc1ccco1` (stereo unspecified), the cytotoxicity was -6.1% (inactive).

As for `Cc1ccc(CN2CCN(C(=O)C3CCCO3)CC2)cc1` (stereo unspecified), the cytotoxicity was -27.2% (inactive).

Consider `COc1ccc(N2CCN(Cc3nc(N)nc(Nc4ccc(C)c(Cl)c4)n3)CC2)cc1`, for which the cytotoxicity was 7.9% (inactive).

Take `Cn1c(CNc2ccc(Cl)cc2)nc2ccccc21`: the cytotoxicity was -13% (inactive).

Turning to `CCCn1c(CNc2ccccc2O)nc2ccccc21`, the cytotoxicity is 14.5% (inactive).

`CCOC(=O)c1c(C)n(C)c2cc(Br)c(C(=O)OC)cc12`: the cytotoxicity was 9.9% (inactive).

As to `CC(C)n1c(Nn2cnnc2)nc2ccccc21`, the cytotoxicity was 3.1% (inactive).

For `COCCn1c(C)cc(C(=O)COC(=O)CCc2ccc(S(=O)(=O)N3CCOCC3)cc2)c1C`, the cytotoxicity is -9.3% (inactive).

On to `Cc1ccc(CNC(=O)c2cc3c(=O)n4ccccc4nc3n(Cc3ccco3)c2=N)cc1`, for which the cytotoxicity was 104% (active).

As to `COc1ccc(S(=O)(=O)n2nc(-c3cc(OC)c(OC)c(OC)c3)cc2N)cc1OC`, the cytotoxicity is -3.7% (inactive).

`COc1cccc(NC(=O)c2ccccc2-c2nc(-c3cccc(C)c3)no2)c1`: the cytotoxicity was 24.8% (inactive).

Take `O=C(c1ccc(Cn2cc(Cl)cn2)o1)N1CCN(Cc2ccc3c(c2)OCO3)CC1`: the cytotoxicity is 12.9% (inactive).

For `COc1ccc(NC(=O)c2ccc(CN3CCN(c4ccccc4)CC3)cc2)cc1OC`, the cytotoxicity was -17.4% (inactive).

Consider `Cc1ccccc1-c1nn2c(-c3ccccc3)nnc2s1`, for which the cytotoxicity was -0.8% (inactive).

With `c1ccc2c(c1)[nH]c1c(N3CCSCC3)ncnc12`, the cytotoxicity is 44% (inactive).

`O=C(CSc1ncn(-c2ccccc2)n1)Nc1nc2ccccc2s1`: the cytotoxicity is 9.1% (inactive).

As to `Cc1cc(C)n(S(=O)(=O)Cc2ccccc2)n1`, the cytotoxicity is -8.3% (inactive).

In the case of `COc1ccc(NC(=O)CN(C)S(=O)(=O)c2cccc3cccnc23)cc1`, the cytotoxicity is -4.1% (inactive).

`COc1ccc(NC(=O)Cn2cnc3c(cnn3-c3ccc(C)c(C)c3)c2=O)c(OC)c1`: the cytotoxicity is -1.2% (inactive).

Take `CC(C)OCCCN1C(=O)c2[nH]nc(-c3ccccc3O)c2C1c1cccc(Cl)c1` (stereo unspecified): the cytotoxicity is -3.6% (inactive).

Turning to `Cc1nn(Cc2ccccc2)c(C)c1C(=O)Nc1ccc(N2CCOCC2)cc1`, the cytotoxicity is 6.2% (inactive).

`CCOC(=O)c1ccc(NC(=O)CSc2nc3c(c(=O)n2CC)SC(C)C3)cc1` (stereo unspecified): the cytotoxicity is 55.3% (active).

Turning to `Cc1cc(Cl)c(S(=O)(=O)NCc2ccncc2)cc1OCC(N)=O`, the cytotoxicity was 5.1% (inactive).

Consider `Cc1cc(C)n(-c2ccc(C(=O)Nc3ccccc3N3CCOCC3)cc2)n1`, for which the cytotoxicity was -4.1% (inactive).

Take `CSc1nc(N)nc(SCC(=O)c2ccccc2)c1C#N`: the cytotoxicity is 13.7% (inactive).

As to `Nc1c(C(=O)NCCN2CCOCC2)c2nc3ccccc3nc2n1CCc1ccccc1F`, the cytotoxicity was 0.5% (inactive).

For the compound `COc1cccc(-c2nc(N3CCCCC3C)c3ccccc3n2)c1O` (stereo unspecified), the cytotoxicity is 53% (active).

On to `COc1ccc(S(=O)(=O)n2cnc3cc(C)c(C)cc32)cc1C`, for which the cytotoxicity is 20.4% (inactive).

In the case of `O=S(=O)(c1ccccc1)c1nc(-c2ccccc2)oc1NCc1cccnc1`, the cytotoxicity is -3.2% (inactive).

For `CCOC(=O)CCNC(=O)CNC(=O)OCc1ccccc1`, the cytotoxicity is -3.8% (inactive).

`CCCN(C(=O)Cc1nc(N)n[nH]1)C1(C(=O)Nc2c(C)cccc2C)CCCCC1`: the cytotoxicity is -7.4% (inactive).

With `COc1ccc(N2CCN(C(c3ccccc3OC)c3nnnn3Cc3ccco3)CC2)cc1` (stereo unspecified), the cytotoxicity was -1.6% (inactive).

For `O=C(NCc1ccco1)c1cccc(NC(=O)c2ccccc2)c1`, the cytotoxicity is 10.1% (inactive).

For `Cc1ccccc1S(=O)(=O)Cc1ccc(C(=O)N2CCN(c3ncccn3)CC2)o1`, the cytotoxicity is -19.4% (inactive).

On to `COc1ccc(C(=O)c2ccc(OC)c(N)c2)cc1N`, for which the cytotoxicity was 78.9% (active).

Take `COc1cccc(C2=NOC(C(=O)NC(C)(C)C)C2)c1` (stereo unspecified): the cytotoxicity is -11.2% (inactive).

For `Cn1c(=O)c2c(nc(SCC(=O)N3CCCc4ccccc43)n2C)n(C)c1=O`, the cytotoxicity is -17.3% (inactive).

On to `COC(=O)c1ccccc1NC(=O)CN1CCN(C(=O)c2ccco2)CC1`, for which the cytotoxicity is 4.2% (inactive).

`CN(Cc1ccccc1)C(=O)CCS(=O)(=O)c1ccc2c(c1)n(C)c(=O)c(=O)n2C`: the cytotoxicity was -7% (inactive).

As for `OCC(CO)(CO)N=Cc1c(O)ccc2ccccc12`, the cytotoxicity was 58.9% (active).

Consider `CCOc1ccc(Cn2nnc(C(=O)NCc3ccc(OC)cc3)c2N)cc1`, for which the cytotoxicity was -14.5% (inactive).

On to `O=C(COc1ccccc1)N1CCN(C(=O)c2cccc(F)c2)CC1`, for which the cytotoxicity was -40.5% (inactive).

In the case of `O=C1CN(C(=O)COC(=O)COc2ccc3c(c2)CCC3)c2ccccc2N1`, the cytotoxicity was 2.9% (inactive).

`CCN(CC)c1ccc(-c2nn3c(-c4cccnc4)nnc3s2)cc1`: the cytotoxicity is 43.2% (inactive).

In the case of `O=C(C1CCN(Cc2ccc(F)cc2)CC1)N(CCO)Cc1ccccc1`, the cytotoxicity was 2.8% (inactive).

As for `O=c1c2c3nc4ccccc4nc3n(/N=C/c3ccco3)c2ncn1CCC1=CCCCC1`, the cytotoxicity was 23% (inactive).

For the compound `CN(Cc1cnn(C)c1)C(=O)c1cc2ccccc2oc1=O`, the cytotoxicity is -0.7% (inactive).

On to `CCNc1ccc(C(=O)OCC)cc1NC(=O)c1cccc(N(C)C)c1`, for which the cytotoxicity was 54.6% (active).

Turning to `CCOc1ccc2c(c1)N(C(=O)CN1C(=O)CCC1=O)C(C)(C)C=C2C`, the cytotoxicity was -6.5% (inactive).

As for `O=C(Nc1ccncc1)c1cccc(F)c1`, the cytotoxicity is -0.4% (inactive).

In the case of `COc1ccc2cc3cc(C(=O)Nc4ccc5c(c4)OCCO5)oc3nc2c1`, the cytotoxicity was 2% (inactive).

For the compound `O=C(Nc1nc(-c2cccs2)cs1)c1ccc(S(=O)(=O)N2CCCCC2)cc1`, the cytotoxicity is -6.2% (inactive).

On to `CCOC(=O)C1=C(C)NC(SCC(=O)Nc2nc(C)cs2)=C(C#N)C1c1cccs1` (stereo unspecified), for which the cytotoxicity is 78.9% (active).

On to `N#Cc1c(NC(=O)CCN2C(=O)c3ccccc3C2=O)oc(-c2ccccc2)c1-c1ccccc1`, for which the cytotoxicity was 18.8% (inactive).

With `O=C(NCCn1cccc1)c1cccc2ccccc12`, the cytotoxicity is 1.3% (inactive).

As to `CC(C)N1C(=O)CCC1C(=O)N1CCN(c2ccccn2)CC1` (stereo unspecified), the cytotoxicity was 9.8% (inactive).

`COc1ccc(-n2c(N)c(C(=O)NCc3ccco3)c3nc4ccccc4nc32)c(OC)c1`: the cytotoxicity was 14.2% (inactive).

With `Cc1[nH]n2c(=O)cc(C(C)C)nc2c1-c1ccccc1`, the cytotoxicity was 12.7% (inactive).

Turning to `O=C(COc1ccccc1)N(Cc1ccco1)C1CCS(=O)(=O)C1` (stereo unspecified), the cytotoxicity is -19.1% (inactive).
